JMJD2A Tudor: qHTS Assay for Inhibitors of JMJD2A-Tudor Domain; Lysine-specific demethylase 4A (Homo sapiens), O75164; AlphaScreen JMJD2A-Tudor / H3K4me3 peptide binding; Potency, µM (series often up to 114 µM), for inactives: at the top dose activity change, negative = inhibition, most hits filed as inhibitors; 4.4% of 390,000 active; note: % is set by controls: 0 for no effect and ±100 for the full control effect; nearly all actives have a fitted effect of over 50% in size
PLK1 PBD block: qHTS for Inhibitors of PLK1-PDB (polo-like kinase 1 - polo-box domain): Primary Screen. 2.8% of 360,000 active. Serine/threonine-protein kinase PLK1 (Homo sapiens), P53350. Plk1 PBD binding of FITC phosphopeptide, fluorescence polarization. Potency, µM, for inactives: max response, negative = inhibition, hits mostly inhibitors; note: series mostly up to about 57 µM; % is set by controls: 0 for no effect and ±100 for the full control effect; nearly all actives have a fitted effect of over 65% in size
Sfp PPTase inh: qHTS Assay for Inhibitors of Bacillus subtilis Sfp phosphopantetheinyl transferase (PPTase). 4'-phosphopantetheinyl transferase ffp (Bacillus subtilis), Q9F4F7. Biochemical Sfp PPTase activity, qHTS. Potency, µM, for the others: largest response in the series, negative = inhibition, usual class: inhibitors. 3.5% of 310,000 active;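 note: the enzyme is Sfp with the accession as filed and its product quenches rhodamine fluorescence; 0% = enzyme reaction without inhibitor and -100% = no enzyme wells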
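Fluorescence-quenching assay with 15 nM Sfp, 5 uM rhodamine-CoA and 12.5 uM BHQ-2-labelled ybbR peptide in pH 7.6 Hepes/MgCl2 buffer. Enzyme was pre-incubated with compound for 15 min at room temperature. Rate was taken from the 30-min fluorescence change (525/598 nm).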
HP1b binding inh: HTS for Inhibitors of HP1-beta Chromodomain Interactions with Methylated Histone Tails | Chromobox protein homolog 1 (Homo sapiens), P83916 | AlphaScreen HP1-beta / biotin-H3K9me3 peptide binding | Potency, µM (titrated, usually from 114 µM), inactives show at the highest dose activity change, negative = inhibition, most hits filed as inhibitors | 0.56% of 390,000 active | AID 540317, 2011; note: nearly all actives have a fitted effect of over 70% in size
Target sequence (P83916 whole entry, looked up): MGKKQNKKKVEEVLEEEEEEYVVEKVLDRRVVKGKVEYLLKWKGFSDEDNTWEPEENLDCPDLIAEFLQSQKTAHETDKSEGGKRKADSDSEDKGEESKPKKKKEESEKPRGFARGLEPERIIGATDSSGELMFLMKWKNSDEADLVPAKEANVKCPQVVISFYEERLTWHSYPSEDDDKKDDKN
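AlphaScreen: HP1-beta (50 nM) preformed 30 min with biotin-H3(1-18)K9me3 peptide (50 nM) in PBS pH 7.4, 0.01% Tween-20. Compound added for 30 min at RT, then streptavidin donor/nickel chelate acceptor beads (10 ug/mL) for 30 min.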
G9a block: qHTS Assay for Inhibitors of Histone Lysine Methyltransferase G9a; Histone-lysine N-methyltransferase EHMT2 (Homo sapiens), Q96KQ7; G9a H3K9 monomethylation, AlphaScreen, 2 h; Potency, µM (series often up to 102 µM), without a hit: at the highest dose activity, negative = inhibition, hits mostly inhibitors; 8.8% of 350,000 active; note: % is set by controls: 0 for no effect and ±100 for the full control effect; nearly all actives have a fitted effect of over 75% in size
Target sequence (Q96KQ7 913-1193 limits assumed): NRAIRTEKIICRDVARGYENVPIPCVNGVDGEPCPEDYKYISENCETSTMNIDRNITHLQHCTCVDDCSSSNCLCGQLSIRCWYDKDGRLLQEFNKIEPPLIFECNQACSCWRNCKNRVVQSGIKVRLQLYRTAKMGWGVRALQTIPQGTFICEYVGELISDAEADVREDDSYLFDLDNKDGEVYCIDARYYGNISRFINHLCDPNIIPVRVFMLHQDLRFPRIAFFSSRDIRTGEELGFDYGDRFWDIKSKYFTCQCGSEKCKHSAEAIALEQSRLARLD
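Methyltransferase reactions run at room temperature for 2 h (20 nM enzyme, 500 nM biotin-H3K9 peptide, 20 uM SAM) after a 15 min compound preincubation; product detected by AlphaScreen beads and anti-H3K9me1 antibody.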
BAZ2B block: qHTS Assay for Inhibitors of BAZ2B; Potency, µM (titrated, usually from 114 µM), for the others: top-dose activity change, negative = inhibition, usual class: inhibitors; Bromodomain adjacent to zinc finger domain protein 2B (Homo sapiens), Q9UIF8; 4.4% of 360,000 active; AlphaScreen BAZ2B-H3K14Ac peptide displacement; note: % is set by controls: 0 for no effect and ±100 for the full control effect; nearly all actives have a fitted effect of over 60% in size
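AlphaScreen displacement: compounds (up to 110uM) incubated 30 min at room temperature with a preformed 50 nM BAZ2B/50 nM biotinylated H3K14Ac peptide complex in PBS pH 7.4 with Tween-20. Donor and acceptor beads at 10 ug/mL final added, 20 min light-protected before reading.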
Numbers without * were called inactive; ? = inconclusive; / = no result shown; [ ] = remark or other dose. In the library only some 12% were active in any assay of this set; here they are far more common. Calls come from the whole dose curve; as a rule, active = well fitted curve in the direction sought with a large enough effect; inconclusive = small, poorly fitted or top-dose-only effect, or another doubt; inactive = no such curve, though single readings can be large; an effect the other way counts as inactive or inconclusive. Potency is the fitted concentration of half-maximal effect.

SMILES	JMJD2A Tudor	PLK1 PBD block	Sfp PPTase inh	HP1b binding inh	G9a block	BAZ2B block
O=C(O)c1ccc(-c2cccc([N+](=O)[O-])c2)o1	-6%[11.4 µM]	-28%	50µM*	24%	-16%	?
Cn1c(CNS(=O)(=O)c2ccc(F)cc2)n[nH]c1=S	11µM*	-7%	-21%	34%	?	-2%
NC(=O)C1CCN(C(=O)CSc2ccsc2[N+](=O)[O-])CC1	-22%	-17%	9%	23%	?	-21%
O=C(OCC#CCSc1nnc(-c2cccc3ccccc23)o1)c1ccncc1	-6%	/	/	/	/	/
CC1Cc2ccccc2N1C(=O)c1cnc2n(c1=O)CCS2 (stereo unspecified)	-7%	-24%	-3%	34%	45µM*	7%
COc1ccc(N(C(=O)c2ccco2)C(C(=O)NC2CCCC2)c2ccc(N(C)C)cc2)cc1 (stereo unspecified)	?	-8%	-7%	-26%	79µM*	50µM*
Cc1ccc(CN2CCN(/N=C/c3ccc(C(F)(F)F)cc3)CC2)cc1	?	-2%	0%	?	6%[59 µM]	-34%
O=C1CCC(C(=O)NCc2ccccc2)N1 (stereo unspecified)	-16%	4%	15%	25%	57%	-20%
N#CC1=C(S)N(c2ccccc2)C(c2ccc(-c3cccc(Cl)c3)o2)NC1=O (stereo unspecified)	?	24µM*	28µM*	-15%	?	?
Cc1cccnc1NCc1ccc(O)c2ncccc12	22µM*	19µM*	16%	-15%	1.8µM*	13µM*
CCc1nc2c(OCc3ccc(F)cc3)cccn2c1N(C)C(=O)CC(C)C	/	-15%	/	/	/	/
CCC/C(C(=O)NCCO)=C1/c2ccccc2C(=O)N1c1ccccc1	-1%	7%	/	47%	/	/
O=c1c2ccccc2sn1-c1ccc(S(=O)(=O)N2CCCC2)cc1	11µM*	1.1µM*	3.2µM*	1.4µM*	/	7.1µM*
CCOc1ccccc1NC(=O)C1CCCN(S(=O)(=O)c2ccc(-n3cnnn3)cc2)C1 (stereo unspecified)	-9%	-8%	19%	10%	-8%	-2%
CN(C(=O)c1cnc(N2CCN(c3ncccn3)CC2)c2ccccc12)c1ccc(Cl)cc1	-25%	-2%	56µM*	7%	11%[59 µM]	-5%
O=C1N/C(=C/c2cccn2-c2ccccc2)C(=O)N1Cc1ccccc1F	-16%	-12%	-3%	14%	?	-4%
O=C1Nc2ccccc2/C1=C/c1cnc(-c2ccccc2)[nH]1	-28%	-7%	-4%	40%	-9%	-27%
CSCC[C@H](NC(=O)N1CCn2c1nc1ccccc12)C(=O)NCc1ccco1	45µM*	27µM*	-14%	?	79µM*	?
CN(C)c1ccccc1C(=O)N1CCCC(C(=O)c2ccc3ccccc3c2)C1 (stereo unspecified)	?	-17%	-18%	-4%	50µM*	?
C=CCNc1nc(C(=O)OCC(=O)c2ccc(C)c([N+](=O)[O-])c2)cs1	-24%	-18%	6%	-13%	13%	50µM*
CCCCNC(=O)CSc1nc2cc3c(cc2c(=O)n1CCCCCC(=O)NCc1ccc(OC)cc1)OCO3	2%	/	/	43%	-2%[59 µM]	-1%
O=C(C=P(c1ccccc1)(c1ccccc1)c1ccccc1)c1ccccc1-c1ccccc1C(=O)C=P(c1ccccc1)(c1ccccc1)c1ccccc1	45µM*	?	/	?	/	/
CC(=O)NCC1CCN(C(=O)C2CCC(=O)N(CCc3cccc(F)c3)C2)CC1 (stereo unspecified)	1%	1%	10%	39%	80%	6%
